Only some compounds are listed: those with a hit (about 0.4% of all), similar ones and a draw of the others.
GAA spleen mod: qHTS Assay for Inhibitors and Activators of Human alpha-Glucosidase From Spleen Homogenate | human spleen homogenate, 4-MU-alpha-glucoside fluorescence | 0.006% of 240,000 active | Potency, µM (top dose mostly 79.9 µM), without a hit: at the top dose activity change, negative = inhibition, most hits filed as inhibitors | Lysosomal alpha-glucosidase (Homo sapiens), P10253;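 further: potency means the concentration at half of the fitted maximal effect; 0% = enzyme with vehicle and -100% = no enzyme basal signal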
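Enzyme source: human spleen homogenate, 1 ug/well. Buffer 50 mM citric acid/K phosphate pH 5.0, 0.01% Tween-20. 4-MU-alpha-glucoside 1 mM; 37 C x 40 min; NaOH/glycine stop; fluorescence.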
GAA glycogen: qHTS Assay for Inhibitors and Activators of Human alpha-Glucosidase Cleavage of Glycogen; AID 2100, 2009; Potency, µM (doses to about 76.4 µM), for inactives: at the top dose activity change, negative = inhibition, hits mostly inhibitors; recombinant GAA, glycogen substrate, Amplex Red glucose oxidase fluorescence; 0.38% of 300,000 active;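 further: potency means the concentration at half of the fitted maximal effect; 0% = full enzyme reaction and -100% = no-enzyme basal signal; the screen sought inhibitors and activators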
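Natural-substrate format: glycogen cleavage by 4 nM human enzyme, glucose read by Amplex Red coupling (Ex 573, Em 610 nm). Normalized to enzyme and no-enzyme controls.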
GLA spleen mod: qHTS Assay for Inhibitors and Activators of Human alpha-Galactosidase From Spleen Homogenate; Alpha-galactosidase A (Homo sapiens), P06280; human spleen homogenate, 4MU-alpha-Gal fluorescence, 40 min; Potency, µM (series often up to 80 µM), inactives show at the highest dose activity change, negative = inhibition, actives largely listed as inhibitors; 0.008% of 240,000 active;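 further: potency means the concentration at half of the fitted maximal effect; 0% = enzyme with vehicle and -100% = no enzyme basal signal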
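Fluorogenic readout (Ex 365/Em 440 nm) of 4-methylumbelliferone released from 1 mM 4-MU-alpha-galactoside by spleen homogenate, 40 min at 37C, pH 5.0. Data normalized to no-enzyme and enzyme controls; Hill-equation AC50 from compound titrations.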
GLA inh pH 4.5: qHTS Assay for Inhibitors of Human alpha-Galactosidase at pH 4.5; purified enzyme, 4-MU-alpha-Gal fluorescence, pH 4.5; Alpha-galactosidase A (Homo sapiens), P06280; 230,000 tested, under 10 active; activity change, negative = inhibition, % at 105 µM;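 further: 0% = full activity with enzyme and -100% = basal without enzyme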
Target sequence (P06280 whole entry, looked up): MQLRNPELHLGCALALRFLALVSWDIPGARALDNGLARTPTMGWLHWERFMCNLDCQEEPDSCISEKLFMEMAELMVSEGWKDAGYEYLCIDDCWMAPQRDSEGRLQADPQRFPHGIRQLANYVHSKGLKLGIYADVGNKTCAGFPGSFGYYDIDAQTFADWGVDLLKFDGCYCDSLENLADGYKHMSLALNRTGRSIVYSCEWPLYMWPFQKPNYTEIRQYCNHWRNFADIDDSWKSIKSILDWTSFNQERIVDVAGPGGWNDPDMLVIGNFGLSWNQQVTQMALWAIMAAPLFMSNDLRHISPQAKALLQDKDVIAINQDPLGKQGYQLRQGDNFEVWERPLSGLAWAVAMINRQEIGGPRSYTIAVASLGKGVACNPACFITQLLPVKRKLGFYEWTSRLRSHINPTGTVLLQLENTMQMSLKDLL
GAA inh: qHTS Assay for Inhibitors of Human alpha-Glucosidase as a Potential Chaperone Treatment of Pompe Disease. Lysosomal alpha-glucosidase (Homo sapiens), P10253. 0.005% of 200,000 active. AID 1466, 2008. purified human GAA, 4-MU-alpha-glucoside fluorescence. Potency, µM (doses to about 76.9 µM), inactives show at the highest dose activity change, negative = inhibition, actives largely listed as inhibitors;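 further: potency means the concentration at half of the fitted maximal effect; plate controls were uninhibited enzyme wells for no effect and no-enzyme background for full effect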
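Read-out is 4-methylumbelliferone fluorescence (Ex 365/Em 440 nm) after NaOH/glycine stop at pH 10. Enzyme 4 nM, substrate 400 uM, pH 5.0 citrate buffer, 20 min room temperature; AC50 from Hill-equation concentration-response.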
An asterisk follows results filed as active; ? = inconclusive; / = not tested or not shown; [ ] = dose if it differs, or a comment. The call rests on the fitted dose curve; in most records, active means well fitted curve in the direction sought with a large enough effect; inconclusive means small, poorly fitted or top-dose-only effect, or another doubt; inactive means no such curve, though single readings can be large; an effect the other way counts as inactive or inconclusive.

SMILES	GAA spleen mod	GAA glycogen	GLA spleen mod	GLA inh pH 4.5	GAA inh
COc1ccc(CNc2n[nH]c(NCc3ccc(OC)c(OC)c3)n2)cc1OC	3%	22µM*	-3%	-1	2%
Oc1ccc(Nc2nnc(-c3ccc(O)cc3)c3ccccc23)cc1	1%	16µM*	2%	-2	1%
Cc1ccsc1C=Nc1c(C)n(C)n(-c2ccccc2)c1=O	2%	3.1µM*	12%	-10	6%
CCOc1ccc(NC(=O)N(CCCN2CCOCC2)Cc2cccnc2)cc1	-1%	13%	-8%	-3	-10%
Cc1cccc(C(=O)Nc2cccc(C(=O)N3CCOCC3)c2)c1	0%	7%	-2%	-15	-3%
O=c1cc(-c2ccc(C3CCCCC3)cc2)[nH][nH]1	9%	16µM*	14%	0	-3%
O=C1NCCCC2c3cc(O)c4ccccc4c3OC12N1CCCCC1 (stereo not given)	-5%	25µM*	-7%	0	11%
CCOc1ccc2c(c1)-c1c(ssc1=S)C(C)(C)N2C	-1%	-3%	2%	2	-7%
CC(C)[N+]1(C)[C@@H]2CC[C@H]1CC(OC(=O)[C@@H](CO)c1ccccc1)C2 (stereo not given in full)	-6%	/	10%	-5	/
Cc1c(N/C=C(\Cl)C(=O)C(F)(F)F)c(=O)n(-c2ccccc2)n1C	1%	32µM*	3%	-2	-6%
C/C(=N\Nc1nc2ccccc2[nH]1)c1cc2ccccc2o1	-3%	11µM*	8%	2	6%
Cc1ccccc1Nc1nc(NCc2ccco2)c2ccccc2n1	-1%	-2%	-1%	2	-3%
Cc1ccc(N2C(=O)C(Cl)=C(Nc3c(C)n(C)n(-c4ccccc4)c3=O)C2=O)cc1	-9%	25µM*	-20%	1	-5%
CC(=O)OCC1OC(C#Cc2ccc(Cl)cc2)C=CC1OC(C)=O (stereo not given)	7%[17.4 µM]	/	-9%[17.5 µM]	/	/
Cc1ccc(Nc2c(-c3c[nH]c4ccccc34)nc3ccccn23)cc1	/	4.5µM*	/	/	/
O=C(c1ccc2ncsc2c1)N1CCN(c2ccc(O)cc2)CC1	1%	9.9µM*	2%	1	-3%
COc1cccc(-c2ccc3ncnc(N(C)C)c3c2)c1	-8%	/	50µM*	/	/
Cc1cc(C)cc(Nc2nc3c(S(=O)(=O)c4cccc(Cl)c4)nnn3c3ccsc23)c1	/	40µM*	/	/	/
COC(=O)C1=C(C)N(Cc2ccccc2)C(=NCc2ccco2)N[C@H]1c1ccc(Br)cc1	/	-12%[76.3 µM]	/	/	/
COc1cccc(/C=N/Nc2nc3ccccc3[nH]2)c1O	-3%	?	4%	-2	/
CNC(=S)NNc1nc(N2CCOCC2)nc(N2CCOCC2)n1	7%	7.9µM*	-1%	-24	-5%
Cc1cccc(NNC(=O)C2CCC2)c1	-1%	7.9µM*	12%	2	/
O=C1CC(N2CCc3ccccc32)C(=O)N1c1ccccc1 (stereo not given)	-3%	?	4%	7	/
Cn1c(-c2ccc3c(c2)OCO3)cnc1NCc1ccccc1	-1%	?	2%	4	8%
Oc1c(Br)cc(Br)cc1C=Nc1ccc2c(c1)OCCO2	5%	?	-12%	-4[21.1 µM]	-8%
SMILES	GAA spleen mod	GAA glycogen	GLA spleen mod	GLA inh pH 4.5	GAA inh
C[C@H]1Cc2c(COc3ccccc3)nc3c(c2CO1)CN(C(=O)c1cccnc1)CC3	4%[17.4 µM]	/	0%[17.5 µM]	4	/
Oc1ccc(/C=N/N2CCN(C3c4ccccc4-c4ccccc43)CC2)cc1O	0%	10µM*	0%	-8	/
COc1ccc(NC(=O)NNC(=O)C(O)(c2ccccc2)c2ccccc2)cc1	/	-7%[76.3 µM]	/	/	/
CC1CC=CC2C1C(=O)N(Cc1ccccc1)C2c1ccc(-c2ccoc2)cc1F (stereo not given)	-3%	/	6%	/	/
CCCCCCCCCCCCCC[C@@H](O)[C@@H](O)[C@@H](N)CO	-11%	/	4%	/	/
O=[N+]([O-])c1ccc(Nc2nc(NCCO)nc(N3CCCC3)n2)cc1	-2%	23%	-9%	-9	-14%
Cc1ccn2c(Nc3ccccc3C)c(-c3ccccn3)nc2c1	-5%	4µM*	0%	0	0%
CC1(C)Nc2ccc(O)cc2-c2c1ssc2=S	4%	40µM*	-1%	-8	2%
COc1cc(/C=N/NC(=O)c2cn(-c3cccc(C)n3)cn2)ccc1O	-4%	25µM*	-6%	-14	-32%
Cc1ccc(Nc2c(-c3ccco3)nc3ccccn23)cc1	-6%	?	-2%	10	11%
COc1ccc(C)cc1NCc1cccc(OC)c1OC	-7%	-27%	-8%	0	?
COc1oc(=O)c2cc(N)ccc2c1Cl	4%	/	-9%	/	/
CC(=O)[C@]1(O)Cc2c(O)c3c(c(O)c2[C@@H](O[C@H]2C[C@H](N)[C@H](O)[C@H](C)O2)C1)C(=O)c1c(O)cccc1C3=O	-9%	/	-8%	-4	/
Brc1csc(/C=N/Nc2nc3ccccc3s2)c1	-2%	?	1%	-8	-2%
C(=N\Nc1nc2ccccc2[nH]1)/c1ccc2c(c1)OCO2	/	16µM*	-2%	-4	-7%
COc1ccc(S(=O)(=O)Nc2ccc(O)c3ccccc23)cc1	6%	9.9µM*	-4%	-6	5%

Compound activity (PubChem BioAssay)
